Source: PubChem BioAssay
Shown are actives, neighbours in structure and some others; about 4.5% of the full set was active somewhere.
HDAC3 inhib: inhibitors of human histone deacetylase 3. recombinant HDAC3, fluorogenic peptide/trypsin coupled, fluorescence. 320,000 tested, 0.15% active. inhibition, % at 8.3 µM. AID 2718. O15379; in the data active = inhibition above about 26%, passing the limit was not always enough; inconclusive = no clear call, values can overlap the other calls
GRK2 inh: human GRK2 inhibition via aptamer displacement; bead flow cytometry, FAM-aptamer displacement from GRK2; 330,000 tested, 0.59% active; AID 488847; P25098; inhibition of aptamer binding, % at 10 µM;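 active = inhibition of aptamer binding above 40%, roughly 3 SD of noise, on plates passing a quality check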;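 also: median bead fluorescence of bound FAM aptamer so fluorescent compounds give negative values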
ALR H2O2 inh: blocks human ALR sulfhydryl oxidase activity; purified ALR, DTT oxidation, H2O2 HRP-luminol luminescence; AID 485317; inhibition, % (concentration not given with the values); 290,000 tested, 3.8% active; P55789;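 active = mean replicate inhibition above about 79%, with every replicate also reaching it, limit read from the data; inconclusive = only one of the two criteria met; inactive = mean below limit and not every replicate reaching it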
Rce1 inhib: yeast Ras-converting enzyme inhibition. Q03530. yeast membranes, quenched prenylated peptide cleavage fluorescence. calls only. 290,000 tested, 0.27% active. AID 2563;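 active = fall in fluorescence gain of 50% or more versus controls, with final raw signal at or below 3038400; inconclusive = same 50% fall but final raw signal above 3038400; inactive = fall in fluorescence gain under 50%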;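 also: plate controls were neutral control wells for no effect and wells lacking membranes for full effect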
Target sequence (Q03530 whole entry, looked up): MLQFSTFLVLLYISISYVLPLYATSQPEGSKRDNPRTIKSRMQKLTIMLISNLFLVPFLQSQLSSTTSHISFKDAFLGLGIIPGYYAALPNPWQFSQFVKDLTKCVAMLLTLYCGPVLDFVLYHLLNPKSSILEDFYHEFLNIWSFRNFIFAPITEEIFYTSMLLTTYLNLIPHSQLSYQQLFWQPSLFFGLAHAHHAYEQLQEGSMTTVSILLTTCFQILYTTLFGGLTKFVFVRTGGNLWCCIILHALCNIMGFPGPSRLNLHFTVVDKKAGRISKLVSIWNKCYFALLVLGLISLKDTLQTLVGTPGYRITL
Efflux pump mplx: antifungal efflux pump inhibition, Nile Red retention | inhibition, % at 10 µM | S. cerevisiae Candida pump triplex | 330,000 tested, 0.44% active;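 active = plate passing quality check with inhibition over a set limit, or well fluorescence over plate mean plus 4 SD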;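 also: Nile Red retained in pooled yeast measured as flow cytometry median fluorescence; 0% = buffer negative control and 100% = Enniatin B positive control; higher means more Nile Red kept so more efflux inhibition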
Rtt109 Vps75: C. albicans Rtt109 histone acetyltransferase inhibition | purified Rtt109/Vps75, ThioGlo CoA-SH fluorescence, 4 h | inhibition, % at 34.9 µM | 330,000 tested, 0.16% active | AID 540336;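 active = inhibition of at least 50% in every replicate; inconclusive = best replicate reaches 50% inhibition but some replicates fall short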
Target sequence (Q5AAJ8 whole entry, looked up): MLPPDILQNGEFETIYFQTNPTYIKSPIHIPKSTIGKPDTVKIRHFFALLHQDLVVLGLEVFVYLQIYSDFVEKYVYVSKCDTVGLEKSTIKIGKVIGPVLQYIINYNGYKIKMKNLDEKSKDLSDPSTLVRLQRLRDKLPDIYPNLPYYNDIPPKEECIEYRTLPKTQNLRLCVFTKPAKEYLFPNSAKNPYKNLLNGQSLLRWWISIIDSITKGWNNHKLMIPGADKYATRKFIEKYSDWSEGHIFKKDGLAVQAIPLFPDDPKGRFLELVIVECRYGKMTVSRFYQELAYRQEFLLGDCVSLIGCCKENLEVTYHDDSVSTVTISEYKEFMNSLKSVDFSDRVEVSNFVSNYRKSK
Yeast cmpd fluor: compound fluorescence in yeast efflux pump counter-screen; fluorescence ratio to DMSO, % at 10 µM; S. cerevisiae AD/pABC3, flow cytometry; shares compounds with Efflux pump mplx; 1,700 tested, 4% active; AID 588517;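 active = fluorescence ratio to DMSO above its plate's cutoff, the plate mean ratio plus 5 SD, cut at about 210% in these data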;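 also: unstained yeast with no Nile Red so the signal is compound autofluorescence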
Mdr1 pump inh: inhibitors of Candida albicans Mdr1 efflux pump; shares compounds with Efflux pump mplx; S. cerevisiae AD/CaMDR1, Nile Red efflux, flow cytometry; inhibition, % at 10 µM; 1,700 tested, 1% active; AID 588518; in the data active = inhibition above about 26%;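 also: 0% = DMSO vehicle and 100% = reference inhibitor; higher means more Nile Red retained so more efflux inhibition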
Cdr2 pump inh: Candida Cdr2 efflux pump inhibition. 1,700 tested, 4% active. Nile Red retention ratio vs DMSO, % at 10 µM. S. cerevisiae AD/CaCDR2, Nile Red retention, flow cytometry. shares compounds with Efflux pump mplx; in the data active = Nile Red retention ratio vs DMSO above about 190%;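 also: higher ratio means more blocking of Cdr2 efflux of the dye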
Cdr1 pump inh: Candida Cdr1 efflux pump inhibition | shares compounds with Efflux pump mplx | S. cerevisiae AD/CaCDR1, Nile Red efflux, flow cytometry | inhibition, % at 10 µM | 1,700 tested, 1% active | AID 588522;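 active = inhibition above the screen-wide mean plus twice its standard deviation, cut at about 32% in these data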
* = called active by the depositor; i = inactive; u = inconclusive; x = no result given.

SMILES	HDAC3 inhib	GRK2 inh	ALR H2O2 inh	Rce1 inhib	Efflux pump mplx	Rtt109 Vps75	Yeast cmpd fluor	Mdr1 pump inh	Cdr2 pump inh	Cdr1 pump inh
Cc1ccc(C)c(OCC(O)CNC2CCCC2)c1 (centres undefined)	-1	1	x	i	0	2	x	x	x	x
C=CCNC(=O)C(=O)N/N=C/c1ccco1	5	0	-10	i	23*	0	98	0	91	0
O=C(Oc1c(-c2ccccc2)c(=O)n2c3c(cccc13)CC2)c1ccc(F)cc1	-5	2	-4	i	0.6*	8	99	0	97	0
Cc1ccc(NC(=O)CSc2nc3ccccc3c(=O)n2Cc2cccs2)cc1	2	6	-37	i	0	-12	x	x	x	x
COc1ccc(CC(=O)O/N=C(\N)c2ccc(OC)cc2)cc1	4	0	-8	i	0	3	113	0	112	0
CCNS(=O)(=O)c1ccc2c(c1)NCC2	1	x	-10	i	12*	1	105	0	95	0
Cc1ccccc1OCC(=O)NCCc1nc2ccccc2[nH]1	10	x	99*	i	15*	1	96	0	95	0
O=c1c2cc(N3CCOCC3)ccc2[nH]c(=S)n1CCCN1CCCCC1	3	0	23	i	0.6*	-2	97	0	94	0
S=C(NCC1CCCO1)N1CCc2ccccc2C1 (centres undefined)	1	0	-4	i	0	-7	95	0	89	0
O=C(OCc1ccccc1)c1ccc(Br)o1	1	2	0	i	1.1*	21	100	0	116	0
CCC1CCCCN1C(=O)c1cc2c(=O)n3cccc(C)c3nc2s1 (centres undefined)	-4	8	8	x	1.7*	3	107	0	95	0
Cc1ccc2nc(/C(C#N)=C/c3ccc(O)c(O)c3)[nH]c2c1	2	0	89*	i	3.4*	7	118	0	141	1
COc1ccc(CN(C)C(=O)CSc2nnc(C3CC3)n2C2CC2)cc1	x	x	x	x	x	1	x	x	x	x
COc1cccc(NC(=O)CSc2nnc(Cc3cccs3)n2-c2ccc(C)cc2)c1	u	5	-6	i	0	16	96	0	114	0
Nc1cc(=O)[nH]c(SCc2ccccc2Cl)n1	-2	4	-7	i	0	-1	x	x	x	x
COc1ccc(-c2sc3ccccc3c2-c2ccc(OCCN(C)C)cc2)cc1	9	0	-8	x	1	-1	91	0	97	0
C=CCn1c(CNC(=O)c2ccccc2F)nnc1SCc1nc2ccccc2c(=O)[nH]1	-2	0	-2	i	0	-3	x	x	x	x
O=C(COc1ccc(Cl)cc1Cl)NN1C(=O)/C(=C\c2ccc(Cl)cc2)SC1=S	1	0	-24	i	0	1	99	0	107	0
O=C(COC(=O)C1CC1)Nc1ccc(S(=O)(=O)N2CCOCC2)cc1	-6	2	-13	x	0	0	x	x	x	x
N#Cc1cnc(NN)nc1	0	1	9	i	0.9*	-3	107	0	106	0
CC(=O)NNC(=O)c1cc2sccc2s1	-5	1	x	i	0	-1	x	x	x	x
C[n+]1ccccc1/C=C/c1ccc([N+](=O)[O-])cc1	8	0	-8	i	1.4*	-2	133	1	120	0
COc1ccc(C(=O)Nc2ccc(NC(=O)Cc3ccccc3)cn2)cc1	0	1	-2	i	0	u	x	x	x	x
Cc1ccc(-n2nc3c(=O)n(CC(=O)NCCc4ccccc4C)nc(C)c3c2C)cc1	-4	2	-6	i	4.2*	3	106	0	102	0
CC(C)COC(=O)c1ccccc1N1C(=O)C2C3CCC(C3)C2C1=O (centres undefined)	2	0	-6	i	13*	3	104	0	94	0
SMILES	HDAC3 inhib	GRK2 inh	ALR H2O2 inh	Rce1 inhib	Efflux pump mplx	Rtt109 Vps75	Yeast cmpd fluor	Mdr1 pump inh	Cdr2 pump inh	Cdr1 pump inh
COC(=O)c1ccc(N2NC(=O)/C(=C/c3ccc(-c4ccc(Cl)c(C(=O)O)c4)o3)C2=O)cc1	x	x	x	i	x	-5	x	x	x	x
O=C(NCCc1ccc(Cl)cc1)c1cc(S(=O)(=O)N2CCCCC2)c[nH]1	6	7	2	i	0	1	x	x	x	x
NC1=NC[C@H](Cc2ccc(O)cc2)N1CCc1cc(C(F)(F)F)cc(C(F)(F)F)c1	-5	0	21	i	0	20	105	0	100	0
CCOc1ccc(NC(=O)c2ccc3c(c2)C(=O)N(Cc2ccncc2)C3=O)cc1	x	x	x	x	x	-1	x	x	x	x
O=C(Nc1ccccc1C(=O)O)c1cc(S(=O)(=O)N2CCCCC2)c(Cl)cc1Cl	-3	0	4	i	0	3	x	x	x	x
COc1ccc(S(=O)(=O)N2CCC(C(=O)N[C@H](C(=O)N3CCCCCC3)C(C)C)CC2)cc1	-4	0	-1	i	0	-3	x	x	x	x
C[C@H](CO)N1C[C@H](C)[C@@H](CN(C)C(=O)NC2CCCCC2)Oc2ccc(NS(C)(=O)=O)cc2C1=O	0	4	1	x	0	5	x	x	x	x
Cn1cccc1/C=C1\SC(=S)N(NC(=O)c2ccc(F)cc2)C1=O	9	1	x	i	0	12	92	0	87	0
COc1ccc(-c2cc(C(=O)NCCN3CCOCC3)c3ccccc3n2)c(OC)c1	-8	1	-3	i	0	2	86	-1	99	0
COc1ccc(-c2c(C#N)c(SCC(=O)Nc3ccccc3)nc3c2CCCC3)cc1	0	0	-3	x	0	-30	x	x	x	x
CNC(=S)N1CCc2cc(OC)c(OC)cc2C1	0	1	x	i	0	-4	108	0	106	0
CC1CC(C)CN(CCCNC(=O)CN2C(=O)CSc3ccc(S(=O)(=O)N4CCCCC4)cc32)C1 (centres undefined)	-3	5	-31	i	0.6*	-9	99	0	109	0
CCCOc1ccc(/C=c2\sc3nc(-c4ccco4)nn3c2=O)cc1OCC	-2	0	1	i	0	7	97	0	89	0
Cc1ccc2c(c1)[C@H]1[C@H](CO2)[C@H](c2ccccc2)[C@]2(C)C(=O)Nc3ccc(Cl)cc3C(=O)N12	2	0	4	x	0	2	x	x	x	x
